# About 3,700 (7%) of roughly 53,000 sequences were called active. The full list was thinned out, with actives kept by preference. A number with no mark means an inactive call.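 How the source made its calls: active means gene knockdowns whose robust z-score for IL-1 alpha signal is at least 2 or at most -2, so actives lie on both sides; inactive means the rest.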
# Assay: Components of the Cytosolic LPS Sensing Pathway: Gene Identification via Genome-wide siRNA Screen;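 further: robust z of the log signal after scaling to non-targeting control siRNA wells of the plate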
# Conditions: RAW264.7 macrophages, IL-1a HTRF, actives lie on both sides, screened at 100 nM (by protocol), cells primed 5 h with Pam3CSK4 first
# How it was run: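 Read-out: IL-1a HTRF on supernatant, divided by plate negative-control median ×100, log-transformed and converted to robust z-score. Cells were RAW264.7 given 100 nM siRNA, Pam3CSK4-primed 5 hours, then LipidA-transfected 24 hour.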
row,Sequence,z-score
1,CGUGUGUGUUAUGAAUCAATT against Tmem161a,0.984
2,GGAGAGCAAAUUAAGUUCATT against Erc1,1.01
3,GCCCAUUGUAUGACUGCCGTT against Gfra2,3.21 (active)
4,GGCUGCACAAAACGAGAUCTT against Tcirg1,-0.0738
5,CCUGGUAACCUGCUAAAAGTT against Gm5124,1.24
6,GGGCUUUCUCAGAAAAGAATT against Olfr508,-1.29
7,CCUAGUGUGUUAAUUGUAATT against Ric1,-1.28
8,GGCAUUGUUUUCAUUGUGGTT against Cldn7,-0.0872
9,GGCAGAGUGCUGACUUCAUTT against Coq8a,3.86 (active)
10,GCAACAAUCUAACCUCAGATT against Mela,-2.3 (active)
11,GCAGCCUUGUUUCAGUUCUTT against Fam43a,0.765
12,UGUACUGAUACAUACUUCCTT against Olfr1249,-0.487
13,CCAAGUCUUUGCCUACGUGTT against Dsn1,2.39 (active)
14,CCGACCAUCUGUGGAAAUATT against Samd5,0.227
15,GGAUGAACACUGUUACAAATT against Tusc3,0.352
16,CCUAGGGCUUUAGCUCUGATT against Msc,-0.75
17,GGACUCAAGACACCAGUUGTT against Rufy3,-0.318
18,GGUUCAUCUUUCAAAUCUATT against Kpna4,-0.676
19,GGACAUGACAUCCAAAGACTT against Prmt1,-0.649
20,GGGAAUAUUCAGUUGACAATT against Iigp1,-1.14
21,GGGUGAUUGAUCACUACUUTT against Olfr279,0.784
22,GGCAGGCAGAAAGCUUUGUTT against Olfr1054,1.8
23,GGAAGAGAGGGUGAAUAUGTT against Tmem41b,-2.56 (active)
24,GGUGCUUGUGGGUAACAAGTT against Rab33a,1.94
25,GCUGGCUAUACUUUACAACTT against Prkg1,2.11 (active)
26,GGGCCUUCACAAUGUCCUUTT against Brca1,2.68 (active)
27,GGAGUAUGCUGUCAAAAUCTT against Mknk1,0.259
28,GGAAAAAUUGAAGUUGAUCTT against Iqcj,-1.35
29,GCUAAAAACAACUAGGAAATT against Wdr60,0.391
30,CGAGAAAAUGGAUUCUACCTT against Atp10d,0.314
